# The panel holds about 79,000 compounds, 15% with a hit somewhere; the sample as a whole holds those more often. Unmarked numbers belong to inactive results. The source made the active and inactive calls. Rule as the data show it: active = growth inhibition above about 70%; inactive = the rest.
# Legend:
# [1] = NCI Yeast Anticancer Drug Screen. Data for the rad52 strain (AID 147);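 also: 0% = growth of vehicle-treated control cultures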; settings: S. cerevisiae rad52 mutant growth inhibition, hits give high values
# Outline: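 Growth of repair-deficient yeast cells was compared between compound-treated and vehicle-treated cultures to give percent inhibition.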
# [2] = NCI Yeast Anticancer Drug Screen. Data for the wt1 strain (AID 149);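 also: 0% = growth of vehicle-treated wt1 cultures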; settings: S. cerevisiae wt1 strain (SPY 50644) growth inhibition, hits give high values
# Outline: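 Measured: growth of wt1 yeast under compound versus vehicle treatment, reported as inhibition.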
# [3] = NCI Yeast Anticancer Drug Screen. Data for the rad50EPP+ strain (AID 151);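 also: 0% = growth of vehicle-treated control cultures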; settings: S. cerevisiae rad50 mutant strain, hits give high values
# Outline: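 Measured: growth inhibition of rad50EPP+ yeast. Reference: vehicle-treated controls. Screen uses strains with defined genetic alterations in DNA damage repair or cell cycle control.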
# [4] = NCI Yeast Anticancer Drug Screen. Data for the mgt1 strain (AID 153); settings: S. cerevisiae mgt1 mutant growth inhibition, hits give high values
# Outline: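 Compounds were applied to mgt1 mutant yeast, and growth was then compared against vehicle-treated control cultures to give percent inhibition.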
# [5] = NCI Yeast Anticancer Drug Screen. Data for the rad50 strain (AID 155);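 also: 0% = growth of vehicle-only cultures of the same strain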; settings: S. cerevisiae rad50 strain growth inhibition, hits give high values
# Outline: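 Growth of the mutant yeast was measured after compound exposure and referenced to vehicle-treated cultures.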
# [6] = NCI Yeast Anticancer Drug Screen. Data for the mec2-1 strain (AID 157); settings: S. cerevisiae mec2-1 strain, hits give high values
# Outline: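 Compounds were applied to mec2-1 yeast cells. Their growth was then compared with that of vehicle-treated cultures to give growth inhibition.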
# [7] = NCI Yeast Anticancer Drug Screen. Data for the rad14 strain (AID 159);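 also: 0% = growth of vehicle-treated control cultures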; settings: S. cerevisiae rad14 strain growth inhibition, hits give high values
# Outline: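 Here, inhibition of yeast growth was measured after compound exposure, using a strain with a genetic defect in DNA damage repair and vehicle-treated cultures as the reference.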
# [8] = NCI Yeast Anticancer Drug Screen. Data for the sgs1 mgt1 strain (AID 161);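 also: 0% = growth of cultures given vehicle only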; settings: S. cerevisiae sgs1 mgt1 strain, hits give high values
# Outline: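 Growth of a repair-deficient yeast mutant was monitored after compound treatment and expressed as inhibition relative to vehicle-treated cultures.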
# [9] = NCI Yeast Anticancer Drug Screen. Data for the CLN2oe strain (AID 163);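 also: 0% = growth of vehicle-only control cultures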; settings: S. cerevisiae CLN2oe strain, hits give high values
# Outline: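 Cells of an engineered yeast line with disturbed cell-cycle regulation are treated with compound. Inhibition of growth is then calculated relative to the vehicle-treated reference.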
# [10] = NCI Yeast Anticancer Drug Screen. Data for the cln2 rad14 strain (AID 165);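 also: 0% = growth equal to vehicle treated cultures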; settings: S. cerevisiae cln2 rad14 strain, hits give high values
# Outline: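 Strain: cln2 rad14 yeast, altered in cell cycle control and DNA damage repair. Read-out: growth inhibition vs vehicle.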
# [11] = NCI Yeast Anticancer Drug Screen. Data for the bub3 strain (AID 167); settings: S. cerevisiae bub3 mutant strain, hits give high values
# Outline: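 Whole-cell yeast assay. The mutant strain was incubated with compounds, and growth inhibition was determined by comparison with vehicle-treated cells.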
# [12] = NCI Yeast Anticancer Drug Screen. Data for the wt2 strain (AID 169);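 also: 0% = growth of vehicle-treated yeast cultures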; settings: S. cerevisiae wt2 strain growth inhibition, hits give high values
# Outline: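 Growth of compound-treated yeast is measured and expressed as inhibition relative to vehicle-only controls.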
# [13] = NCI Yeast Anticancer Drug Screen. Data for the mlh1 strain (AID 171);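 also: 0% = growth of vehicle-treated control cultures of the same strain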; settings: S. cerevisiae mlh1 strain growth inhibition, hits give high values
# Outline: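 Test agents were incubated with yeast bearing a defined DNA damage repair or cell cycle control alteration; values are growth inhibition normalised to vehicle-treated cultures.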
# [14] = NCI Yeast Anticancer Drug Screen. Data for the sgs1 strain (AID 173);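 also: 0% = growth of vehicle-only control cultures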; settings: S. cerevisiae sgs1 mutant, hits give high values
# Outline: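 Strain with an altered DNA repair or cell cycle pathway exposed to compound. Growth then measured. Value = inhibition versus vehicle control.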
# [15] = NCI Yeast Anticancer Drug Screen. Data for the mlh1 rad18 strain (AID 175); settings: S. cerevisiae mlh1 rad18 strain growth inhibition, hits give high values
# Outline: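 A repair-deficient yeast strain is exposed to test compound, and growth is scored relative to vehicle-treated controls.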
# [16] = NCI Yeast Anticancer Drug Screen. Data for the rad18 strain (AID 177); settings: S. cerevisiae rad18 mutant growth inhibition, hits give high values
# Outline: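 DNA-repair-defective yeast; compound treatment; growth inhibition scored against vehicle.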
# [17] = at 5.0 µM (retest, dose inferred, filed as 0.5)
# [18] = at 50.0 µM (retest, dose inferred, filed as 5.0)
structure (smiles),measurement,setting,value
CCCCC(CC)C(=O)[O][Sn]([CH2]CCC)([CH2]CCC)[O]C(=O)C(CC)CCCC (stereo not drawn),growth inhibition,[1]; at 1.2 µM,6%
same,growth inhibition,[1]; at 3.7 µM,11%
same,growth inhibition,[1]; at 11.0 µM,47%
same,growth inhibition,[1]; at 33.0 µM,92% (active)
same,growth inhibition,[1]; at 100.0 µM,98% (active)
same,growth inhibition,[2]; at 1.2 µM,-14%
same,growth inhibition,[2]; at 3.7 µM,-7%
same,growth inhibition,[2]; at 11.0 µM,46%
same,growth inhibition,[2]; at 33.0 µM,93% (active)
same,growth inhibition,[2]; at 100.0 µM,98% (active)
same,growth inhibition,[3]; at 1.2 µM,18%
same,growth inhibition,[3]; at 3.7 µM,6%
same,growth inhibition,[3]; at 11.0 µM,8%
same,growth inhibition,[3]; at 33.0 µM,12%
same,growth inhibition,[3]; at 100.0 µM,29%
same,growth inhibition,[4]; at 1.2 µM,-11%
same,growth inhibition,[4]; at 3.7 µM,9%
same,growth inhibition,[4]; at 11.0 µM,60%
same,growth inhibition,[4]; at 33.0 µM,95% (active)
same,growth inhibition,[4]; at 100.0 µM,98% (active)
same,growth inhibition,[5]; at 1.2 µM,14%
same,growth inhibition,[5]; at 3.7 µM,11%
same,growth inhibition,[5]; [17],50%
same,growth inhibition,[5]; at 11.0 µM,51%
same,growth inhibition,[5]; at 33.0 µM,92% (active)
same,growth inhibition,[5]; [18],98% (active)
same,growth inhibition,[5]; at 50.0 µM,86.4% (active)
same,growth inhibition,[5]; at 100.0 µM,97% (active)
same,growth inhibition,[6]; at 1.2 µM,-11%
same,growth inhibition,[6]; at 3.7 µM,14%
same,growth inhibition,[6]; [17],72% (active)
same,growth inhibition,[6]; at 11.0 µM,56%
same,growth inhibition,[6]; at 33.0 µM,94% (active)
same,growth inhibition,[6]; [18],69%
same,growth inhibition,[6]; at 50.0 µM,87.7% (active)
same,growth inhibition,[6]; at 100.0 µM,98% (active)
same,growth inhibition,[7]; at 1.2 µM,-8%
same,growth inhibition,[7]; at 3.7 µM,3%
same,growth inhibition,[7]; at 11.0 µM,47%
same,growth inhibition,[7]; at 33.0 µM,90% (active)
same,growth inhibition,[7]; at 100.0 µM,97% (active)
same,growth inhibition,[8]; [17],2%
same,growth inhibition,[8]; [18],95% (active)
same,growth inhibition,[8]; at 50.0 µM,89.4% (active)
same,growth inhibition,[9]; at 1.2 µM,-21%
same,growth inhibition,[9]; at 3.7 µM,5%
same,growth inhibition,[9]; at 11.0 µM,37%
same,growth inhibition,[9]; at 33.0 µM,92% (active)
same,growth inhibition,[9]; at 100.0 µM,98% (active)
same,growth inhibition,[10]; [17],59%
same,growth inhibition,[10]; [18],97% (active)
same,growth inhibition,[10]; at 50.0 µM,86.2% (active)
same,growth inhibition,[11]; at 1.2 µM,6%
same,growth inhibition,[11]; at 3.7 µM,18%
same,growth inhibition,[11]; [17],44%
same,growth inhibition,[11]; at 11.0 µM,68%
same,growth inhibition,[11]; at 33.0 µM,95% (active)
same,growth inhibition,[11]; [18],93% (active)
same,growth inhibition,[11]; at 50.0 µM,89.8% (active)
same,growth inhibition,[11]; at 100.0 µM,98% (active)
same,growth inhibition,[12]; at 1.2 µM,-27%
same,growth inhibition,[12]; at 3.7 µM,-10%
same,growth inhibition,[12]; at 11.0 µM,49%
same,growth inhibition,[12]; at 33.0 µM,90% (active)
same,growth inhibition,[12]; at 100.0 µM,98% (active)
same,growth inhibition,[13]; at 1.2 µM,-38%
same,growth inhibition,[13]; at 3.7 µM,-21%
same,growth inhibition,[13]; at 11.0 µM,33%
same,growth inhibition,[13]; at 33.0 µM,88% (active)
same,growth inhibition,[13]; at 100.0 µM,97% (active)
same,growth inhibition,[14]; at 1.2 µM,2%
same,growth inhibition,[14]; at 3.7 µM,-5%
same,growth inhibition,[14]; at 11.0 µM,37%
same,growth inhibition,[14]; at 33.0 µM,89% (active)
same,growth inhibition,[14]; at 100.0 µM,97% (active)
same,growth inhibition,[15]; [17],58%
same,growth inhibition,[15]; [18],98% (active)
same,growth inhibition,[15]; at 50.0 µM,88.8% (active)
same,growth inhibition,[16]; at 1.2 µM,-2%
same,growth inhibition,[16]; at 3.7 µM,0%
same,growth inhibition,[16]; at 11.0 µM,46%
same,growth inhibition,[16]; at 33.0 µM,91% (active)
same,growth inhibition,[16]; at 100.0 µM,97% (active)

# Source: PubChem BioAssay (NCI)
